Records with an inconclusive call do not appear. Where a call stands in place of a potency, no number is given. The source made the active and inactive calls. Calls follow the shape of the dose curve; as a rule, active = well fitted cell-killing curve with a large enough effect in the repeat runs; inconclusive = weak or mixed curves, or effect the other way; inactive = no such curve, though single readings can be large or run the other way.
Potency is read from the fitted curve at half-maximal effect.

This experiment in a line: qHTS assay to identify small molecule antagonists of the thyroid receptor (TR) signaling pathway - cell viability counter screen (AID 743064). Also: nearly all actives have a fitted effect of over 50% in size. To be noted: GH3.TRE-Luc viability, CellTiter-Fluor, 24 h; series mostly up to 70.3 µM. The text has this: National Center for Advancing Translational Sciences [NCATS]
NIH Chemical Genomics Center [NCGC]
U.S. Environmental Protection Agency [EPA]
National Institutes of Environmental Health Sciences [NIEHS]
National Toxicology Program [NTP]
U.S. Food and Drug Administration [FDA]
Thyroid receptor (TR), a nuclear hormone receptor, plays an important role in development, proliferation, differentiation, metabolism, brain function, and cardiovascular system. […] To profile the Tox21 10K compound library in TR signaling, a cell-based GH3-TRE-Luc assay (GH3.TRE-Luc cell line, developed by the laboratory of Dr. Albertinka J. Murk, Wageningen University) was used to measure the inhibition of TR. GH3 (rat pituitary tumor) cells stably expressing a TR activity sensor consisting of two TR response elements and a luciferase reporter gene. The cytotoxicity of the Tox21 compound library against the GH3.TRE-Luc cell line was tested in parallel by measuring the cell viability using CellTiter-Fluor assay (Promega, Madison, WI) in the same wells.
Tox21 Assay Protocol Summary:
GH3.TRE-Luc cells were dispensed at 1500 cells/4 uL/well into 1536-well white solid bottom plates using a Multidrop Combi dispenser (Thermo Fisher Scientific Inc., Waltham, MA). After the assay plates were incubated at 37 C for 4 hours, 23 nL of library compound or DMSO controls was transferred to the assay plates by a pintool station (Kalypsys, San Diego, CA), followed by addition of 1 ul of T3 (1 nM, final concentration in the wells) to stimulate TR transactivation. The assay plates were incubated at 37 C for 23.5 h, and then 1 uL of CellTiter-Fluor reagent (Promega, Madision, WI) of measuring cytotoxicity was added to each well using a Bioraptr Flying Reagent Dispenser (FRD) workstation (Beckman Coulter, Indianapolis, IN, USA). The plates were incubated at 37C and 5% CO2 for additional 30 min, and fluorescence intensity was measured by a ViewLux plate reader (PerkinElmer, Shelton, CT).
As to `O=C(Nc1ccc2c(c1)Cc1ccccc1-2)C(F)(F)F`, the Potency result is “inactive”.

As to `Cc1ccc(S(=O)(=O)NC(=O)NC2CCCC2)cc1`, the Potency result was “inactive”.

On to `NC(=O)c1ccccc1C(N)=O`, for which the Potency result was “inactive”.

On to `CC(=O)Nc1ccn(C2COC(COC(=O)c3ccccc3)O2)c(=O)n1` (stereo not given), for which the Potency entry was “inactive”.

On to `Cc1ccc2c(Cl)cc(Cl)c(O)c2n1`, for which the Potency was 1.19 µM (active).

For `CCCCC(CC)COCCC#N` (stereo not given), the Potency entry is “inactive”.

Consider `O=C(O)c1ccc2cc(O)ccc2c1`, for which the Potency result is “inactive”.

For the compound `O=C(c1ccc(Cl)cc1)c1ccc(Cl)cc1`, the Potency entry was “inactive”.

With `COC(=O)c1cc(Cl)ccc1[N+](=O)[O-]`, the Potency entry was “inactive”.

As to `CC(C)=CCC[C@H](C)CCO`, the Potency result was “inactive”.

For `O=[N+]([O-])c1ccccc1CCO`, the Potency entry is “inactive”.

For the compound `[O-][n+]1ccc(Cl)cc1`, the Potency entry was “inactive”.

For the compound `CCC(CC)C(=O)O`, the Potency result is “inactive”.

`CC(O)CN` (stereo not given): the Potency result was “inactive”.

For the compound `CC1(C)CC(=O)CC(C)(C)N1`, the Potency entry is “inactive”.

Regarding `CCCCCCCCNC`, the Potency entry was “inactive”.

In the case of `CC1(COc2ccc(CC3SC(=O)NC3=O)cc2)CCCCC1` (stereo not given), the Potency is 23.7 µM (active).

As to `Nc1ncnc2c1ncn2[C@@H]1O[C@H](CO)[C@@H](O)[C@H]1O`, the Potency result is “inactive”.

For `CC(C)(Cc1c[nH]c2ccccc12)NCC(O)COc1ccccc1C#N` (stereo not given), the Potency was 21.1 µM (active).

Take `Oc1ccc(CCNCCCCCCNCCc2ccccc2)cc1O`: the Potency was 29.8 µM (active).

On to `Clc1cc(Cl)c2c(c1)N=C1CCCCCN1C2`, for which the Potency entry was “inactive”.

Turning to `CC(C)Cc1nccs1`, the Potency entry was “inactive”.

As for `OCC(O)c1ccccc1` (stereo not given), the Potency result is “inactive”.

On to `CCCCCCCCCC(C)C=O` (stereo not given), for which the Potency entry was “inactive”.

For the compound `O=C1c2ccccc2C(=O)C1c1ccc2cc(S(=O)(=O)O)cc(S(=O)(=O)O)c2n1`, the Potency was 33.1 µM (active).

As to `COc1ccc(CN(CCN(C)C)c2ncccn2)cc1`, the Potency entry was “inactive”.

For the compound `CC(=O)OCC(=O)[C@@]1(O)CC[C@H]2[C@@H]3CCC4=CC(=O)C=C[C@]4(C)[C@@]3(F)[C@@H](O)C[C@@]21C`, the Potency entry was “inactive”.

Consider `Cc1cc(N)n(-c2ccccc2)n1`, for which the Potency result was “inactive”.

Take `FC(F)(Cl)C(F)(Cl)Cl`: the Potency entry was “inactive”.

As to `Nc1ccc(C(=O)Oc2ccccc2)c(O)c1`, the Potency entry was “inactive”.

`O=P(c1ccccc1)(c1ccccc1)c1ccccc1`: the Potency result is “inactive”.

As for `CC(COc1ccccc1)NC(C)C(O)c1ccc(O)cc1` (stereo not given), the Potency entry was “inactive”.

With `Cc1cc(C)n(CO)n1`, the Potency result was “inactive”.

Regarding `Cc1cc(C)c(C)c(O)c1`, the Potency entry was “inactive”.

Consider `CC(=O)Nc1cccc(N)c1`, for which the Potency result was “inactive”.

With `O=C(OCCCCCOC(=O)c1ccccc1)c1ccccc1`, the Potency result is “inactive”.

In the case of `O=C1CCCN1CCO`, the Potency entry is “inactive”.

With `CO[C@@H]1COCC[C@@H]1N[C@@H]1CC[C@@](C(=O)N2CCc3ncc(C(F)(F)F)cc3C2)(C(C)C)C1`, the Potency entry was “inactive”.

Turning to `O=C(O)c1ccccc1[N+](=O)[O-]`, the Potency entry is “inactive”.

With `CCc1c(C)[nH]c2c1C(=O)C(CN1CCOCC1)CC2` (stereo not given), the Potency entry was “inactive”.

The values are drawn from PubChem BioAssay (Tox21).
